Test results taken from PubChem BioAssay AID2284172 (EPA ToxCast).
Calls of active or inactive are those of the source. Rule for the calls: active = hit-call score of the fitted dose curve at least 0.9, where 1 is the maximum; inactive = score below 0.9.

Molecular target: Voltage-dependent L-type calcium channel subunit alpha-1C (Rattus norvegicus) (UniProt P22002)
Assay: ERF_FR_IC_rCACNA1C_Dihydropyridine: Eurofins (ERF) Calcium Ion Channel Binding (Dihydropyridine Site) LeadHunter Assay for rat Cav1.2 (L-type), conducted at France lab site
Protocol: ERF_FR_IC_rCACNA1C_Dihydropyridine is a biochemical, single-readout assay that uses extracted gene-proteins in a cell-free assay. Measurements were taken 1.5 hour after chemical dosing in a 96-well plate. See Cav1.2 (L-type) Rat Calcium Ion Channel Binding (Dihydropyridine Site) Assay, Cerep.ERF_FR_IC_rCACNA1C_Dihydropyridine is an assay component calculated from the ERF_FR_IC_rCACNA1C_Dihydropyridine assay. It is designed to measure radioligand binding using a type of binding reporter as detected by scintillation counting with radiometry technology.Data from the assay component ERF_FR_IC_rCACNA1C_Dihydropyridine was analyzed at the assay endpoint, ERF_FR_IC_rCACNA1C_Dihydropyridine, in the positive analysis fitting direction relative to DMSO as the negative control and baseline of activity. Using a type of binding reporter, loss-of-signal activity can be used to understand changes in binding as they relate to gene CACNA1C. To generalize the intended target to other relatable targets, this assay endpoint is annotated to the ion channel intended target family, where the subfamily is voltage gated (Calcium).
Rat brain cells are incubated for 90 minutes at room temprature with [3H]nitrendipine (0.25 nM) ligand and Nitrendipine as control inhibitor. Test Sample Requirements: Minimum for 1) Screen: 60 ul of 10 mM stock -OR- 1 mg (pre-weighed) for 10 uM final testing. […]

Sequence of Voltage-dependent L-type calcium channel subunit alpha-1C (Rattus norvegicus) (P22002 whole entry, looked up): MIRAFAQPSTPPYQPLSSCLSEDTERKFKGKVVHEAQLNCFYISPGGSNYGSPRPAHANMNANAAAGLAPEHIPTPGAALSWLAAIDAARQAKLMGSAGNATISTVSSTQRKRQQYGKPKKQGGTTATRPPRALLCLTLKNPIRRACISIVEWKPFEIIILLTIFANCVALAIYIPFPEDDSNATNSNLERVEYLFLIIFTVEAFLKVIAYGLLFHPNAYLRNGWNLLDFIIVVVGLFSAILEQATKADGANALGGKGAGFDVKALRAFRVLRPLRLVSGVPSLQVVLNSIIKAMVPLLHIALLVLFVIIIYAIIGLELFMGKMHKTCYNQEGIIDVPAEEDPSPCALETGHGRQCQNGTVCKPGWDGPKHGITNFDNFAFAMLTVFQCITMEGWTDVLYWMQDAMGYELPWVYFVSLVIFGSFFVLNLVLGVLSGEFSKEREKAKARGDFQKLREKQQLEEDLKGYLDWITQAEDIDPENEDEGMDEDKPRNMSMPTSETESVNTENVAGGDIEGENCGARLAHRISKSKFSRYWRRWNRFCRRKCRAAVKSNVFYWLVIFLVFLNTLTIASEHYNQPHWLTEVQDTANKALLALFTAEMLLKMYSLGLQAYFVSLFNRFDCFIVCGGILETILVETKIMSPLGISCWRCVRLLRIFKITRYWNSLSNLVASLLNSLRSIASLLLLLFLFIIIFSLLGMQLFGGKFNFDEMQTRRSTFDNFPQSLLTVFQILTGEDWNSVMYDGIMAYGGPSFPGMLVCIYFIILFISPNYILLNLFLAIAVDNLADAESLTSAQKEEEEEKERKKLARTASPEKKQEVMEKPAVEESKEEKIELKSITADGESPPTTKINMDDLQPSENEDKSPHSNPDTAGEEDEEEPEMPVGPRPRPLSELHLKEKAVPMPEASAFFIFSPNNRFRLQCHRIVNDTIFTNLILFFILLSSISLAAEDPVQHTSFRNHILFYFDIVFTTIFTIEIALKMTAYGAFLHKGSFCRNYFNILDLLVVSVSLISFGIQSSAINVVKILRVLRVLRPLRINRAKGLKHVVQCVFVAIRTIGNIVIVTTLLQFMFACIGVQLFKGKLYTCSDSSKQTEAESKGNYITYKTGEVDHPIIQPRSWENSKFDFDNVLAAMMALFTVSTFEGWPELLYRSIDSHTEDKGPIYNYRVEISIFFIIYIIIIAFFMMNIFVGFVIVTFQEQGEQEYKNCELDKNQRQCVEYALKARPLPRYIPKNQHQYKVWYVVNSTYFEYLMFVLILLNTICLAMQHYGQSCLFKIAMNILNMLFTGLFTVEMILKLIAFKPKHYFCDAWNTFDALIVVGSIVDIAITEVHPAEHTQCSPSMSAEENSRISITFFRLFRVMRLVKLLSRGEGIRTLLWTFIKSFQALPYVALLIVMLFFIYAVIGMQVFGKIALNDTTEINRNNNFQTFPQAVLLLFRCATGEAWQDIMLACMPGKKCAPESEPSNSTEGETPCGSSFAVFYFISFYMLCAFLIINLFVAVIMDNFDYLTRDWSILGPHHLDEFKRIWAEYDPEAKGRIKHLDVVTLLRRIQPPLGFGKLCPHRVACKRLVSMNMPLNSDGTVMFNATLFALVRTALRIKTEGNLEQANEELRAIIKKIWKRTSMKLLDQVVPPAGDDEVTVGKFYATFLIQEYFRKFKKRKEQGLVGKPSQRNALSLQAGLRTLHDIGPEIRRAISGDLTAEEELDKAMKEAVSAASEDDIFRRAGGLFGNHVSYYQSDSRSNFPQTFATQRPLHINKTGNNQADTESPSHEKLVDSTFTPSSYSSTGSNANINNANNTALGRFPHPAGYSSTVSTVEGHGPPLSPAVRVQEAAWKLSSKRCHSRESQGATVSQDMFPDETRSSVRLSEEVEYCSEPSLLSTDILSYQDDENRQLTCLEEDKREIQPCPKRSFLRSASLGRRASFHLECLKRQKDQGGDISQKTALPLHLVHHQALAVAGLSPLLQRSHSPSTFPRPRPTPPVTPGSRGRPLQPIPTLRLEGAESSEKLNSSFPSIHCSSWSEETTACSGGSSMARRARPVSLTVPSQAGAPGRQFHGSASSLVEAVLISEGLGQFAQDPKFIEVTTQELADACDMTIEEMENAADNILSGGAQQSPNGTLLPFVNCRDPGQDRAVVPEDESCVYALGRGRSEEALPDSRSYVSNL

COc1cc(CCC(=O)CC(=O)CCc2ccc(O)c(OC)c2)ccc1O
AC50: 3.16 µM (active)
